Data: the supplement of paper PMC4022240
± gives the standard deviation.

T1: HaloTag-ATRX ADD domain (163-292)
T1 chain: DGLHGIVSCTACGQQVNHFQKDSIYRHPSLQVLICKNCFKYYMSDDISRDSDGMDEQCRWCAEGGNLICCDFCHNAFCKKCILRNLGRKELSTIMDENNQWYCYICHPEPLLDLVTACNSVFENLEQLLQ

B1: Unmod H2B variant Y S K R S T I S S R E I Q (peptide)
chain: YSKRSTISSREIQ
B2: Unmod H2B variant K H A V S E G T K A V T K (peptide)
chain: KHAVSEGTKAVTK
B3: Unmod H3 variant T A R K S T G G K A P R K (peptide)
chain: TARKSTGGKAPRK
B4: Unmod H2B variant P G E L A K H A V S E G T (peptide)
chain: PGELAKHAVSEGT
B5: Unmod H3 variant P R K Q L A T K A A R K S (peptide)
chain: PRKQLATKAARKS

Target: T1, HaloTag-ATRX ADD domain (163-292)
Assay: peptide microarray binding signal (635 nm), min-max normalized on array (fraction of array maximum); higher = stronger binding
Conditions: peptide region: Unmod H2B variant; binder concentration: 50 nM
Outline: (§1)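 Histone 13-mer peptide–cellulose conjugates were printed in triplicate on nitrocellulose with a Cy3 tracer, then blocked overnight at 4°C. Arrays were probed for 1 h at 4°C with biotin-labelled HaloTag reader fusions (10 nM to 1 μM) plus streptavidin-Alexa Fluor 647, or with rabbit histone antibodies (1:10,000 to 1:2,000) plus anti-rabbit Alexa 647. An Axon GenePix 4000B scanned 635 nm for signal and 532 nm for misprints. Binding signal is the triplicate-spot mean intensity, min-max scaled per library.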

Row | Binder | peptide microarray binding signal
1 | B1 | 0.01006 ± 2.8e-05
2 | B2 | 0.00533 ± 0.00061
3 | B4 | 0.01009 ± 9.9e-05

Same assay, conditions: peptide region: Unmod H2B variant; binder concentration: 500 nM

Row | Binder | peptide microarray binding signal
4 | B1 | 0.0303 ± 0.0022
5 | B2 | 0.00738 ± 0.00021
6 | B4 | 0.0228 ± 0.001

Target: HaloTag-ING2 PHD (mouse Ing2 200-280)
Assay: as above
Conditions: peptide region: Unmod H2B variant; binder concentration: 10 nM
Outline: as §1

Row | Binder | peptide microarray binding signal
7 | B1 | 0.0109 ± 0.00062
8 | B2 | 0.00406 ± 5.6e-05
9 | B4 | 0.0117 ± 0.00035

Same assay, conditions: peptide region: Unmod H2B variant; binder concentration: 100 nM

Row | Binder | peptide microarray binding signal
10 | B1 | 0.0429 ± 0.0047
11 | B2 | 0.0122 ± 0.00094
12 | B4 | 0.0287 ± 0.0019

Target: anti-H3K4me3 antibody ab8580
Assay: as above
Conditions: peptide region: Unmod H2B variant; binder concentration: 1:2,000 dilution
Outline: as §1

Row | Binder | peptide microarray binding signal
13 | B1 | 0.00225 ± 0.00019
14 | B2 | 0.000906 ± 6.3e-05
15 | B4 | 0.0133 ± 0.0011

Same assay, conditions: peptide region: Unmod H2B variant; binder concentration: 1:10,000 dilution

Row | Binder | peptide microarray binding signal
16 | B1 | 0.00211 ± 6.7e-05
17 | B2 | 0.0012 ± 3.2e-05
18 | B4 | 0.0163 ± 0.00093

Target: anti-H3K9me3 antibody ab8898
Assay: as above
Conditions: peptide region: Unmod H2B variant; binder concentration: 1:2,000 dilution
Outline: as §1

Row | Binder | peptide microarray binding signal
19 | B1 | 0.00103 ± 2.2e-05
20 | B2 | 0.000378 ± 7.5e-06
21 | B4 | 0.00447 ± 0.00018

Same assay, conditions: peptide region: Unmod H2B variant; binder concentration: 1:10,000 dilution

Row | Binder | peptide microarray binding signal
22 | B1 | 0.0015 ± 2.5e-05
23 | B2 | 0.000865 ± 9e-06
24 | B4 | 0.00484 ± 7.1e-05

Target: T1, HaloTag-ATRX ADD domain (163-292)
Assay: as above
Conditions: peptide region: Unmod H3 variant; binder concentration: 50 nM
Outline: as §1

Row | Binder | peptide microarray binding signal
25 | B3 | 0.00552 ± 0.00053
26 | B5 | 0.00345 ± 4.2e-05

Same assay, conditions: peptide region: Unmod H3 variant; binder concentration: 500 nM

Row | Binder | peptide microarray binding signal
27 | B3 | 0.0118 ± 0.00044
28 | B5 | 0.0108 ± 0.00017

Target: HaloTag-ING2 PHD (mouse Ing2 200-280)
Assay: as above
Conditions: peptide region: Unmod H3 variant; binder concentration: 10 nM
Outline: as §1

Row | Binder | peptide microarray binding signal
29 | B3 | 0.00633 ± 0.00044
30 | B5 | 0.00722 ± 0.00031

Same assay, conditions: peptide region: Unmod H3 variant; binder concentration: 100 nM

Row | Binder | peptide microarray binding signal
31 | B3 | 0.019 ± 0.0047
32 | B5 | 0.0163 ± 0.00099

Target: anti-H3K4me3 antibody ab8580
Assay: as above
Conditions: peptide region: Unmod H3 variant; binder concentration: 1:2,000 dilution
Outline: as §1

Row | Binder | peptide microarray binding signal
33 | B3 | 0.001 ± 4.5e-05
34 | B5 | 0.00119 ± 3.4e-05

Same assay, conditions: peptide region: Unmod H3 variant; binder concentration: 1:10,000 dilution

Row | Binder | peptide microarray binding signal
35 | B3 | 0.00114 ± 1.2e-05
36 | B5 | 0.0012 ± 1.2e-05

Target: anti-H3K9me3 antibody ab8898
Assay: as above
Conditions: peptide region: Unmod H3 variant; binder concentration: 1:2,000 dilution
Outline: as §1

Row | Binder | peptide microarray binding signal
37 | B3 | 0.000664 ± 1.2e-05
38 | B5 | 0.000785 ± 1.3e-05

Same assay, conditions: peptide region: Unmod H3 variant; binder concentration: 1:10,000 dilution

Row | Binder | peptide microarray binding signal
39 | B3 | 0.000923 ± 9.6e-06
40 | B5 | 0.000923 ± 9.6e-06
